Screening results deposited in PubChem BioAssay by several laboratories.
Wnt bcat act: Wnt/beta-catenin pathway activation; Wnt/beta-catenin reporter cell assay, activator, plate reader; activation, % at 9.35 µM; 300,000 compounds, 1.2% hits; AID 743398; in the data active = activation above about 30%, passing the limit was not always enough; inconclusive = no clear call, values can overlap the other calls;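 note: 0% = neutral control wells and 100% = positive control wells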
esBAF inh: blocks esBAF chromatin remodeling in mouse ES cells | Bmi1-luciferase knock-in reporter, 24 h; 100% = twice the neutral-well signal | reporter increase, % at 12.5 µM | 350,000 compounds, 2% hits; in the data active = activation above about 40%; inconclusive = no clear call, values can overlap the other calls;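 note: 0% = median of the plate's neutral control wells and 100% = double that signal; a rise in the Bmi1 reporter signal indicates esBAF inhibition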
AHR activator: activates the human aryl hydrocarbon receptor; activation, % at 5 µM; 320,000 compounds, 2.5% hits; AHR-responsive luciferase reporter cells, luminescence; in the data active = activation above about 47%;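 note: 0% = vehicle wells and 100% = reference agonist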
Target sequence (P35869 whole entry, looked up): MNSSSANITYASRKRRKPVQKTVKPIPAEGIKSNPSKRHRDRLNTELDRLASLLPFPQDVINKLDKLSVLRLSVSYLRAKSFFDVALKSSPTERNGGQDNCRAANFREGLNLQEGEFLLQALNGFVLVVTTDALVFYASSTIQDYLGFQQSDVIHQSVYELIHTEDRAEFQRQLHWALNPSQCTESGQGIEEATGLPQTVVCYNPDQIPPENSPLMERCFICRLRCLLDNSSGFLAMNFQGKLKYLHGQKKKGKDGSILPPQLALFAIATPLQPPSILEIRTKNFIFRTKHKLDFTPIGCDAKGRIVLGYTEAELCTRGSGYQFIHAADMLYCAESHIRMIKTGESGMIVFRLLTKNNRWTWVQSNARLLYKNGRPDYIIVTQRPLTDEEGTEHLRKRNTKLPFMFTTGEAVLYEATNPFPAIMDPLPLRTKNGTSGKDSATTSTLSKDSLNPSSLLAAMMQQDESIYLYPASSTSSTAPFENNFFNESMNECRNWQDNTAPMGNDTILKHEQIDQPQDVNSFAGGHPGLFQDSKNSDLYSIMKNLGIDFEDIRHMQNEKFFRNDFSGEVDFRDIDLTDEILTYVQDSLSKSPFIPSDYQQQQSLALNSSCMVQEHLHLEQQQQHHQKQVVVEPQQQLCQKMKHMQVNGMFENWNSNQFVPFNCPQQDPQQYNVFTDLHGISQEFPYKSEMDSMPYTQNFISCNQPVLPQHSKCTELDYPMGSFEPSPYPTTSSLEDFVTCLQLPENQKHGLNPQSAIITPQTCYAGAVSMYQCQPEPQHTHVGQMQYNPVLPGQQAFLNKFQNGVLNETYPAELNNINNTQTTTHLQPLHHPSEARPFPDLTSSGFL
GAA850 FXN act: activators of GAA850 frataxin (FXN) promoter | HEK293 lucGAA850 FXN promoter luciferase reporter, 24 h; percent of 10 µM SAHA response | activation, % at 6 µM | 360,000 compounds, 0.56% hits | AID 540364;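 active = activation above the average of all compounds screened plus 3 SD, cutoff fixed separately per campaign, cut at about 7.5% in these data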;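 note: 0% = DMSO wells and 100% = 10 µM SAHA wells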
MITF act: MITF TRPM1 promoter activation in melanoma cells; AID 588334; 300,000 compounds, 0.75% hits; SK-MEL-5 TRPM1-promoter luciferase, 24 h; % of positive control, neutral wells = 0; activation, % at 12.5 µM;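 active = mean activation of at least 80% with every replicate also reaching 80%; inconclusive = mean reaches 80% but some replicate falls short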;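 note: 0% = neutral control wells and 100% = parthenolide positive control wells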
Starred values were filed as active, the others as inactive. Shown are actives, neighbours in structure and some others; about 4.2% of the full set was active somewhere.

COC(=O)C[C@H]1CC[C@@H]2[C@@H](COc3ccc(NC(=O)c4cnccn4)cc3C(=O)N2C)O1 was read as esBAF inh -0.6.
`N#C/C(=C\c1ccc(OCc2ccc(F)cc2)cc1)C(=O)Nc1cccc(C(=O)O)c1` gave Wnt bcat act 50.6*, esBAF inh 32.9, AHR activator 20.2, GAA850 FXN act 2.6 and MITF act 66.0.
Screening COc1cc2c(C#N)c(N3CCCC3)nc(N)c2c(N)n1 returned Wnt bcat act 0.8, esBAF inh 9.4, AHR activator 15.9, GAA850 FXN act 2.1 and MITF act -0.7.
Screening CN(C)C(=O)c1cccc(-c2ccc3c(c2)[C@H]2[C@H](CCN2Cc2ccccc2F)[C@@H](CO)N3)c1 returned esBAF inh 6.9.
CC(=O)Nc1ccc2c(c1)C(=O)N(C)[C@H]1CC[C@H](CC(=O)NC3CCCCC3)O[C@@H]1CO2 was read as esBAF inh 0.1.
For c1ccc(Sc2ncnc3c2oc2ccccc23)cc1 the results were esBAF inh 70.6*, AHR activator 17.2, GAA850 FXN act 5.5 and MITF act 52.0.
`c1ccc(-c2noc(C3CCCCC3)n2)nc1` gave Wnt bcat act 36.2*, esBAF inh 1.2, AHR activator -3.5, GAA850 FXN act 3.1 and MITF act 71.8.
O=C(CC1CC1)N1CC[C@@H]2[C@@H](CO)Nc3ccc(-c4cccc(F)c4)cc3[C@@H]21 was read as esBAF inh -4.2.
`Cc1ccc(SCC(=O)c2c(C)[nH]c3ccccc23)cc1` gave Wnt bcat act -1.1, AHR activator 43.4, GAA850 FXN act 2.1 and MITF act 8.0.
COc1ccc(S(=O)(=O)N(C)C[C@@H]2Oc3c(NS(=O)(=O)c4ccccc4)cccc3C(=O)N([C@H](C)CO)C[C@@H]2C)cc1 was read as esBAF inh -0.9.
`O=C(C[C@@H]1C[C@H]2c3cc(NC(=O)CC4CC4)ccc3O[C@H]2[C@@H](CO)O1)NCc1ccccc1F` gave esBAF inh -3.3.
Cc1nn(-c2ccccc2)c(N)c1N=Nc1ccc(Cl)cc1 was read as Wnt bcat act -3.3, esBAF inh 80.2*, AHR activator 6.4, GAA850 FXN act 7.0 and MITF act 22.6.
`CCCc1c(C(=O)Nc2ccc(C(F)(F)F)cc2)cnn1-c1ccccc1` gave Wnt bcat act -2.8, AHR activator 110.2* and GAA850 FXN act 0.0.
CC1CCN(C(=O)c2cc3ccccc3o2)CC1 was read as esBAF inh 57.2*, AHR activator -6.6 and GAA850 FXN act 4.9.
Screening CC1=C(C(N)=O)C(c2cccs2)n2nc(-c3cccc(C)c3)nc2N1 (stereo not given) returned AHR activator 6.8, GAA850 FXN act 1.8 and MITF act -4.6.
CCSc1nnc(NC(=O)c2csc(C)c2)s1 was read as Wnt bcat act 17.8, esBAF inh 38.3, AHR activator -0.9, GAA850 FXN act 0.7 and MITF act 84.0*.
For CCOC(=O)c1c(Nc2ccc(Cl)cc2)sc(/C=C2\C=Nc3ccccc32)c1O the results were Wnt bcat act -5.8, esBAF inh -8.9, AHR activator 9.9, GAA850 FXN act 0.4 and MITF act -1.4.
Screening COc1ccc2c(=O)c(-c3ccc4c(c3)OCO4)coc2c1 returned Wnt bcat act 39.8*, esBAF inh -40.9, AHR activator -6.0, GAA850 FXN act -0.9 and MITF act -4.7.
C[C@@H]1CCCCO[C@H](CN(C)Cc2ccc3c(c2)OCO3)[C@H](C)CN([C@H](C)CO)C(=O)c2cc(NS(=O)(=O)c3cn(C)cn3)ccc2O1 was read as esBAF inh 3.3.
For CCc1ccc2oc(C(=O)Nc3nonc3C)c(C)c2c1 the results were Wnt bcat act 44.4*, esBAF inh 78.1*, AHR activator -5.7, GAA850 FXN act 2.2 and MITF act 49.7.
For COCC(=O)N1C[C@@H](C)[C@H](OC)CN(C)C(=O)c2ccc(NC(=O)c3ccc(F)cc3)cc2OC[C@@H]1C the results were esBAF inh -3.3.
Screening C[C@H]1CN([C@@H](C)CO)C(=O)c2cccc(NS(=O)(=O)c3cn(C)cn3)c2O[C@H]1CN(C)S(=O)(=O)c1ccccc1 returned esBAF inh 4.3.
For O=C(Nc1ccc(N2CCCCC2)c(Cl)c1)c1cccnc1 the results were Wnt bcat act 12.9, esBAF inh 48.6*, AHR activator 21.9, GAA850 FXN act -3.8 and MITF act 69.4.
`Cc1cccc(OCC(=O)Nc2cccc(C(=O)NCC(C)C)c2)c1` gave Wnt bcat act -2.8, esBAF inh -0.7, AHR activator 1.2, GAA850 FXN act -2.4 and MITF act -12.4.
`S=C(Nc1ccccc1Cl)Nc1ccc(Cl)cc1Cl` gave esBAF inh -7.5, AHR activator 3.6, GAA850 FXN act -1.9 and MITF act -15.4.
Cc1cc(C)n(Cc2ccc(C(=O)Nc3ccc(Br)cc3C)o2)n1 was read as Wnt bcat act -5.7, AHR activator 32.5, GAA850 FXN act 2.7 and MITF act -5.3.
Screening CCOCC(=O)Nc1c(C(=O)OCC)oc2ccccc12 returned AHR activator 68.2*, GAA850 FXN act 4.8 and MITF act -12.5.
For CCN1C(=O)C2C(c3ccc(O)c(OC)c3)NC(C)(C(=O)OC)C2C1=O (stereo not given) the results were esBAF inh 0.7, AHR activator 2.5 and GAA850 FXN act -0.7.
Screening O=C1/C(=C\Nc2ccc(Cl)cc2)CCN1c1ncccn1 returned Wnt bcat act 1.5, esBAF inh 32.2, AHR activator 51.7* and GAA850 FXN act 3.8.
Screening Cc1ccc(NC(=O)c2cc([N+](=O)[O-])ccc2NCc2cccnc2)cc1 returned Wnt bcat act 3.9, esBAF inh -0.7, AHR activator 74.6* and GAA850 FXN act -1.0.
For Cc1ccc(C(=O)Nc2ccc3c(c2)CCC3)cc1S(=O)(=O)N1CCOCC1 the results were Wnt bcat act inconclusive, esBAF inh 62.4*, AHR activator 23.6, GAA850 FXN act 2.4 and MITF act 25.7.
For CC(C)(C)c1ccccc1NC(=O)c1cc(-c2ccncc2)nc2ccccc12 the results were Wnt bcat act -12.3, esBAF inh -5.5, AHR activator 52.5*, GAA850 FXN act -2.0 and MITF act -11.6.
For O=c1sc(Nc2ccccc2)nc2ccsc12 the results were esBAF inh 81.7*, AHR activator 0.5, GAA850 FXN act 5.7 and MITF act 74.1.
`O=C1c2ccccc2C(=O)N1CCOc1ccccc1Br` gave Wnt bcat act 0.0, AHR activator -3.9, GAA850 FXN act 4.6 and MITF act 37.2.
`Cn1cc(/C=N/NC(=O)c2ccccc2O)c2ccccc21` gave Wnt bcat act 3.8, esBAF inh inconclusive, AHR activator 37.8 and GAA850 FXN act 3.7.
